DAX1 inh-1: DAX1 (NR0B1) inhibition, primary screen. HEK293T StAR-luciferase reporter, SF-1/DAX-1 repression relief. inhibition, % at 6.8 µM. actives 1.1% (n = 370,000);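 active = inhibition above the mean over all tested compounds plus 3 SD, cut at about 3.6% in these data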;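 also: 0% = DAX-1 cells with DMSO and 100% = cells lacking DAX-1 with DMSO; higher inhibition means more luminescence from relief of DAX-1 repression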
ssDAF-12 act: S. stercoralis DAF-12 activation, primary screen; HEK293 ssDAF-12/GRIP1 lit1-tk-luc reporter, luminescence; % of 3 µM dafachronic acid response; activation, % at 6.8 µM; actives 1% (n = 370,000); AID 652126;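 active = activation above the mean over all tested compounds plus 3 SD, cut at about 0.9% in these data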;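 also: 0% = DMSO-only wells and 100% = 3 µM delta7-dafachronic acid wells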
FXN GAA850 act: frataxin GAA850 promoter activation; HEK293 lucGAA850 FXN promoter luciferase reporter, 24 h; percent of 10 µM SAHA response; activation, % at 6 µM; actives 0.56% (n = 360,000);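 active = activation above the average of all compounds screened plus 3 SD, cutoff fixed separately per campaign, cut at about 7.5% in these data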;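 also: 0% = DMSO wells and 100% = 10 µM SAHA wells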
hcDAF-12 act: activators of H. contortus DAF-12 nuclear receptor; activation, % at 6.8 µM; HEK293 hcDAF-12 lit1-tk-luc reporter, luminescence; 0% DMSO, 100% Δ7-dafachronic acid; actives 1.4% (n = 370,000);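 active = activation above the mean of all tested compounds plus 3 SD, cut at about 5.5% in these data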;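 also: 100% = response to 3 µM Δ7-dafachronic acid high control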
DAX1 inh-2: inhibits human nuclear receptor DAX1; AID 504766; inhibition, % at 6.75 µM; P51843; HEK293 Gal4-DAX1 luciferase reporter, luminescence; actives 0.99% (n = 340,000);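 active = inhibition above the mean over all tested compounds plus 3 SD, cut at about 4.2% in these data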;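 also: 0% = DAX1-transfected cells with DMSO and 100% = empty-vector control cells with DMSO; inhibition shows as a rise in luminescence from relieved DAX1 repression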
Target sequence (P51843 207-470 limits assumed): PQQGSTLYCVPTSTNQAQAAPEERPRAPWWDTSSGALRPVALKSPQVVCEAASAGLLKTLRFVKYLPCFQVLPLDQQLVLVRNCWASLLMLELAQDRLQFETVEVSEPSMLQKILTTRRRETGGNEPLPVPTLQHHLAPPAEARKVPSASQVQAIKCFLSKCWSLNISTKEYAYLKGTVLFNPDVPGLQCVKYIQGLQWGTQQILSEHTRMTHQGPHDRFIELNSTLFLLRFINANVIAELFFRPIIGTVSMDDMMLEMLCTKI
hgDAF12 agonist: hgDAF-12 agonism, primary luciferase screen. HEK293 GAL4-hgDAF12 UAS-luciferase reporter, agonist luminescence; normalized to butyrate control. actives 1.8% (n = 370,000). activation, % at 6.8 µM;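 active = activation above a cutoff set at the mean of all screened compounds plus 3 SD, cut at about 10% in these data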;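 also: 0% = DMSO wells and 100% = sodium butyrate wells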
LXRb hcDAF ctr: LXR-beta agonism as hcDAF-12 counter-screen | shares compounds with hcDAF-12 act | HEK293 Gal4-LXR tk-luc reporter, luminescence, 24 h; normalized: DMSO 0%, positive control 100% | activation, % at 6.8 µM | 3,400 tested, under 10 active;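 active = mean percent activation of the reporter above a cutoff set as the average over tested compounds plus their standard deviation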
hcDAF12 conf: confirmation of H. contortus DAF-12 agonists | activation, % at 6.8 µM | HEK293 hcDAF-12 lit1-tk-luc reporter, luminescence; % of Δ7-dafachronic acid response | actives 61% (n = 3,400) | shares compounds with hcDAF-12 act;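 active = mean activation across triplicate tests above the threshold derived from the earlier primary screen, cut at about 5.5% in these data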;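 also: 0% = DMSO only wells and 100% = 3 µM Δ7-dafachronic acid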
Numbers without * were called inactive. Hits are enriched below; roughly 4.5% of the tested compounds scored in any of these assays.

Results for C=CCOc1ccc(C(c2c(C)n(C)n(-c3ccccc3)c2=O)c2c(C)n(C)n(-c3ccccc3)c2=O)cc1 ?
DAX1 inh-1: 0; ssDAF-12 act: -1; FXN GAA850 act: 0; hcDAF-12 act: 1; DAX1 inh-2: -1; hgDAF12 agonist: -1

What do the screens show for `CCOc1cc2c3c(c1)C1(C(=O)N3C(C)(C)CC2C)C(C#N)=C(N)N2C(=C1C#N)Nc1ccccc12` (stereo not given)?
DAX1 inh-1: 0; ssDAF-12 act: -1; FXN GAA850 act: 0; hcDAF-12 act: 7.2*; DAX1 inh-2: -1; hgDAF12 agonist: 1; LXRb hcDAF ctr: 0; hcDAF12 conf: -1

How did Cc1ccc(S(=O)(=O)N2CCN(C(=O)c3c(C)nn(-c4ccccc4)c3Cl)CC2)cc1 do in these assays?
DAX1 inh-1: 0; ssDAF-12 act: -1; FXN GAA850 act: 1; hcDAF-12 act: 0; DAX1 inh-2: 1; hgDAF12 agonist: 0

How did O=C(NCCc1csc(-c2ccc(C(F)(F)F)cc2)n1)c1cccs1 do in these assays?
DAX1 inh-1: 0; ssDAF-12 act: -1; FXN GAA850 act: 0; hcDAF-12 act: -2; DAX1 inh-2: 0; hgDAF12 agonist: -1

Results for CC1CCCC(NC(=O)c2ccc3snnc3c2)C1C (stereo not given) ?
DAX1 inh-1: -1; ssDAF-12 act: -1; FXN GAA850 act: 3; hcDAF-12 act: -1; DAX1 inh-2: 1; hgDAF12 agonist: -1

What do the screens show for `O=C(Cn1cnc2ccccc21)N/N=C/c1ccccc1`?
DAX1 inh-1: 1; ssDAF-12 act: 0; FXN GAA850 act: -2; hcDAF-12 act: -1; DAX1 inh-2: 0; hgDAF12 agonist: 3

What do the screens show for `O=c1[nH]c(-[n+]2ccc3ccccc3c2)c(/C=N/N=C(\[O-])c2ccccc2)s1`?
DAX1 inh-1: 2; ssDAF-12 act: 1; FXN GAA850 act: 5; hcDAF-12 act: 9.0*; DAX1 inh-2: 1; hgDAF12 agonist: 8; LXRb hcDAF ctr: 0; hcDAF12 conf: 1

How did CCCC(=O)Nc1cccc(-c2nc3cc(C)c(C)cc3o2)c1 do in these assays?
DAX1 inh-1: 4.3*; ssDAF-12 act: 0; FXN GAA850 act: 4; hcDAF-12 act: 7.2*; DAX1 inh-2: 1; hgDAF12 agonist: 7; LXRb hcDAF ctr: 1; hcDAF12 conf: 4

What do the screens show for `COc1cccc(-c2ccc(NC(=O)C3CCCN(Cc4cc(C)[nH]n4)C3)cc2)c1` (stereo not given)?
DAX1 inh-1: 0; ssDAF-12 act: -1; FXN GAA850 act: 1; hcDAF-12 act: 7.0*; DAX1 inh-2: 0; hgDAF12 agonist: 3; LXRb hcDAF ctr: 0; hcDAF12 conf: 0

What do the screens show for `COc1ccc(OCc2cc(C(=O)N(Cc3nccn3C)C(C)C)no2)c2ccccc12`?
DAX1 inh-1: -1; ssDAF-12 act: 0; FXN GAA850 act: 3; hcDAF-12 act: 7.3*; DAX1 inh-2: 0; hgDAF12 agonist: 7; LXRb hcDAF ctr: 0; hcDAF12 conf: 6.9*

How did O=C(N/N=C/c1c(Cl)[nH]c2ccccc12)c1ccc2c(c1)OCCO2 do in these assays?
DAX1 inh-1: 0; ssDAF-12 act: 1.3*; FXN GAA850 act: 4; hcDAF-12 act: 9.1*; hgDAF12 agonist: 8; LXRb hcDAF ctr: 0; hcDAF12 conf: 9.1*

Results for COCC(=O)N(C)[C@H]1C[C@H]2c3[nH]c4ccccc4c3CCN2C(=O)[C@H]1[C@H](C)O ?
DAX1 inh-1: 0; ssDAF-12 act: 0; FXN GAA850 act: -4; hcDAF-12 act: 0; DAX1 inh-2: 1; hgDAF12 agonist: 3

What do the screens show for `COc1cc(C(=O)NN=C2c3ccccc3-c3ccccc32)cc(OC)c1OC`?
DAX1 inh-1: 1; ssDAF-12 act: 0; hcDAF-12 act: -1; hgDAF12 agonist: -4

How did CC(C)C(=O)Nc1nc2ccc(S(C)(=O)=O)cc2s1 do in these assays?
DAX1 inh-1: -1; ssDAF-12 act: -1; FXN GAA850 act: 2; hcDAF-12 act: -2; DAX1 inh-2: 0; hgDAF12 agonist: 5

Results for c1ccc(-c2csc(Nc3ccccn3)n2)cc1 ?
DAX1 inh-1: 2; ssDAF-12 act: 2.7*; FXN GAA850 act: 5; hcDAF-12 act: 14*; DAX1 inh-2: 3; hgDAF12 agonist: 18*; LXRb hcDAF ctr: 2; hcDAF12 conf: 17*

How did COC(=O)c1ccc2nc(NC(=O)COC(=O)CSc3nc(C)cc(C)n3)sc2c1 do in these assays?
DAX1 inh-1: 1; ssDAF-12 act: 0; FXN GAA850 act: 3; hcDAF-12 act: 11*; DAX1 inh-2: 1; hgDAF12 agonist: 5; LXRb hcDAF ctr: 0; hcDAF12 conf: 5.9*

Results for CCOC(=O)C1CCN(C(=O)c2cc3ccc(OC)cc3[nH]2)CC1 ?
DAX1 inh-1: 1; ssDAF-12 act: 0; FXN GAA850 act: 2; hcDAF-12 act: 3; DAX1 inh-2: 1; hgDAF12 agonist: 2

How did O=C(NCc1ccccc1)C1C(c2ccc3c(c2)OCO3)=Nc2ccccc2N1C(=O)c1cccc2ccccc12 (stereo not given) do in these assays?
DAX1 inh-1: 0; ssDAF-12 act: -1; hcDAF-12 act: -3; hgDAF12 agonist: 1

How did COc1ccccc1CCNS(=O)(=O)c1cc2c3c(c1)CCN3C(=O)CC2 do in these assays?
DAX1 inh-1: 0; ssDAF-12 act: -1; FXN GAA850 act: 2; hcDAF-12 act: 0; DAX1 inh-2: 1; hgDAF12 agonist: 1

How did CCCn1c(=O)c2c(ncn2C)n(CCC)c1=O do in these assays?
DAX1 inh-1: 0; ssDAF-12 act: -1; FXN GAA850 act: 3; hcDAF-12 act: -1; DAX1 inh-2: 1; hgDAF12 agonist: 1

Results for Cc1ccc(C(=O)Nc2ccc(N3CCCCC3)cc2)cc1 ?
DAX1 inh-1: 2; ssDAF-12 act: 0; FXN GAA850 act: 4; hcDAF-12 act: 2; DAX1 inh-2: 4; hgDAF12 agonist: 6

What do the screens show for `COC(=O)C1CCN(S(=O)(=O)CCNC(=O)c2ccc(F)cc2)CC1`?
DAX1 inh-1: 0; ssDAF-12 act: -1; FXN GAA850 act: 2; hcDAF-12 act: -2; DAX1 inh-2: 2; hgDAF12 agonist: -1

What do the screens show for `CN1[C@H](Cc2ccccc2)COc2cc(N3CCCC3)ccc2S1(=O)=O`?
DAX1 inh-1: -5; ssDAF-12 act: -2; hcDAF-12 act: -4; hgDAF12 agonist: 0

Screens as filed in PubChem.
